# The campaign covered roughly 330,000 compounds. About 1,300 (0.39%) were called active.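 Rule for the calls: active = inhibition of 50% or more; inactive = inhibition below 50%.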 Only a selection was taken, and actives are over-represented in it overall.
# Assay: blockers of yeast NLRP3/ASC/caspase-1 reporter – luminescence, uHTS, primary screen (AID 2825);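 note: plate controls were induced DMSO wells for no effect and uninduced yeast grown without galactose for full effect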
# Settings: Yeast reconstituted NLRP3/ASC/caspase-1, beta-gal luminescence, 24 h; at 10 µM; active compounds read high
row,Structure (SMILES),inhibition
1,Cc1nc2sc(C(c3ccco3)N3CCC4(CC3)OCCO4)c(O)n2n1 (stereo unspecified),13.3% (inactive)
2,CC(=O)[C@@]12O[C@@H]1C[C@H]1[C@@H]3CC[C@H]4C[C@@H](O)CC[C@]4(C)[C@H]3CC[C@@]12C,58.4% (active)
3,O=C(c1ccco1)N1CCN(C(=O)c2cc(-c3ccccc3F)no2)CC1,-3.69% (inactive)
4,CC(=O)O[C@H]1CC[C@@]2(C)[C@@H](CC[C@@H]3[C@@H]2CC[C@]2(C)[C@@H](C(C)(C)O)C[C@@H]32)C1,32.9% (inactive)
5,N#Cc1nc(Cc2cccc3ccccc23)oc1NCc1ccc2c(c1)OCO2,2.2% (inactive)
6,COCCCNCCOCCOc1ccc(Cl)cc1Br,3.7% (inactive)
7,Cc1cc(C(=O)Nc2nnc(C3CC3)s2)c(C)s1,47.8% (inactive)
8,O=C(CN1C(=O)/C(=C\c2ccc(C(F)(F)F)cc2)Sc2ccccc21)NCc1ccco1,-3.88% (inactive)
9,N#C/C=C(/c1ccc(F)cc1)N1CCOCC1,6.72% (inactive)
10,Cn1c(=NC(=O)c2cnccn2)sc2ccccc21,25.1% (inactive)
11,O=C1CC(c2ccccc2)CC(O)=C1C=NCCN1CCOCC1 (stereo unspecified),29.8% (inactive)
12,Cc1ccc(C(c2sc3nc(C)nn3c2O)N2CCN(c3ccccc3)CC2)cc1 (stereo unspecified),-2.77% (inactive)
13,N#Cc1ccc(OCc2nnc(-c3ccc([N+](=O)[O-])cc3)o2)cc1,20.8% (inactive)
14,CC(C)(c1ccccc1)c1ccc(OCCN)cc1,54.5% (active)
15,O=C(/C=C/c1ccco1)Nc1ccc(Oc2ccccc2)cc1,22.4% (inactive)
16,CCc1ccc(NC(=O)NC(C)c2ccc3c(c2)OCO3)cc1 (stereo unspecified),24.3% (inactive)
17,Cc1snc(SCc2c(F)cccc2Cl)c1C#N,18.9% (inactive)
18,O=C(CCC(=O)OCc1ccc(Cl)cc1)Nc1ccccc1,21% (inactive)
19,Cn1c(=O)c(C(=O)Nc2ncccn2)c(O)c2ccccc21,50.1% (active)
20,O=C(NCc1ccc2c(c1)OCO2)c1sccc1Br,40.9% (inactive)
21,CC(=O)N1CCN(CCN=CC2=C(O)CC(C)(C)CC2=O)CC1,32.1% (inactive)
22,COC(=O)CN1C(=O)[C@H]2[C@@H](/C=C/c3ccccc3)N3C(=O)CN(CC4CC4)C(=O)[C@@]3(Cc3ccccc3)[C@H]2C1=O,1.91% (inactive)
23,Cc1ccc(-c2nnc(Nc3ccc(C(=O)N(C)C)cc3)c3ccccc23)cc1S(N)(=O)=O,15.1% (inactive)
24,COCCn1c(=O)[nH]c2cc(C(=O)NCc3cccnc3)ccc2c1=O,-3.21% (inactive)

row,Structure (SMILES),inhibition
1,CC(C)C(=O)Nc1ccc2oc(=O)ccc2c1,-3.79% (inactive)
2,CS(=O)(=O)N(Cc1nc2sc3c(c2c(=O)[nH]1)CCCC3)C1CCCCC1,19.1% (inactive)
3,Cc1onc(-c2ccccc2Cl)c1C(=O)OCc1nnc(-c2ccccc2)o1,27.8% (inactive)
4,Oc1c(Cl)cc(Cl)c(Cl)c1Cc1c(O)c(Cl)cc(Cl)c1Cl,95.9% (active)
5,COC(=O)c1ccc(S(=O)(=O)N(CCO)Cc2ccccc2)n1C,4.79% (inactive)
6,Cc1c(C(=O)OCC(=O)N2CCCC2=O)oc2ccccc12,28.6% (inactive)
7,COc1cc(CNCc2ccc3c(c2)OCO3)c([N+](=O)[O-])cc1OC,20.4% (inactive)
8,CCCC(=O)N=c1sc2cccc(F)c2n1C,35.5% (inactive)
9,COC(=O)c1cc(S(=O)(=O)NC2CCN(Cc3ccccc3)CC2)cn1C,11.4% (inactive)
10,COc1ccc(S(=O)(=O)NCc2cccnc2)cc1NC(=O)c1ccc(C)cc1,9.95% (inactive)
11,COc1ccc(NC(=O)COC(=O)c2ccncc2)c(OC)c1,18.3% (inactive)
12,CCOP(=O)(OCC)C(Nc1cccc(C)c1)c1ccc(F)cc1 (stereo unspecified),3.8% (inactive)
13,O=C(Nc1ccc2oc(-c3ccccc3F)nc2c1)c1ccco1,54.8% (active)
14,Cc1ccc(NC(=O)O/N=C/c2cccc([N+](=O)[O-])c2)cc1,18.6% (inactive)
15,COc1cc(N2C(=O)c3ccccc3C2=O)c(Cl)cc1C(=O)OCC(=O)N1CCOCC1,-0.245% (inactive)
16,COc1cccc(/C=N/Nc2cc(C)nc(-c3ccccc3O)n2)c1O,54.1% (active)
17,Cc1ccccc1C(=O)NC(=S)NC1CC1,-9.47% (inactive)
18,Nc1c(-c2cccc(Cl)c2)cnn1-c1cccc([N+](=O)[O-])c1,50.4% (active)
19,O=C(Oc1cccc(O)c1)C1CCCCC1,9.17% (inactive)
20,O=C(CSc1ccc([N+](=O)[O-])cn1)Nc1ccc(N2CCOCC2)cc1,-5.97% (inactive)
21,Cc1ccc(CSc2nsc(C)c2C#N)cc1,63.5% (active)
22,Cc1cc(C(=O)COc2ccccc2Cl)c(C)n1C1CC1,21.7% (inactive)
23,Cn1c2ccccc2c2c(C(=O)N3CCN(c4ccc(F)cc4)CC3)cn(C3CCCC3)c(=O)c21,15.6% (inactive)
24,Cc1noc(C)c1CSCC(=O)Nc1nc2ccc(Oc3ccccc3)cc2s1,9.07% (inactive)

row,Structure (SMILES),inhibition
1,CCC(=O)c1cc(F)ccc1OCC(=O)Nc1ccc2c(c1)OCCO2,26.6% (inactive)
2,CN=C1C=C/C(=N/N=c2\ccn(O)cc2C)C=C1C,57.6% (active)
3,COCCNc1cc(-c2ccccc2)nc2cc(-c3cccc(F)c3)nn12,32.2% (inactive)
4,CCOC(=O)c1c(C)[nH]c(C(=O)OCC(=O)c2ccc(OC)cc2OC)c1C,22.6% (inactive)
5,CCc1cc(C(=O)Nc2nnc(C3CC3)s2)sc1C,52% (active)
6,Cc1csc(NC(=S)Nc2cccc(Cl)c2)n1,53.8% (active)
7,Cc1cc(C)c(C#N)c(SCc2ccc3c(c2)OCO3)n1,7.1% (inactive)
8,CCOc1ccc(OCC)c(-c2c(=O)n(OCc3ccc(Cl)cc3)c3ccccc3[n+]2[O-])c1,3.29% (inactive)
9,O=C(c1ccncc1)N1CCN(S(=O)(=O)c2cc(C(F)(F)F)cc(C(F)(F)F)c2)CC1,6.83% (inactive)
10,O=C(NCc1ccc2c(c1)OCO2)c1c(O)nc2sccn2c1=O,56% (active)
11,O=C(COc1coc(CN2CCN(c3ccccc3)CC2)cc1=O)Nc1ccccc1F,11.8% (inactive)
12,COCCNC(=O)c1ccc2nc(Cc3ccc(OC)c(OC)c3)oc2c1,20.9% (inactive)
13,O=C(Cn1ccc2cc(S(=O)(=O)N3CCCC3)ccc21)NCc1ccccc1,11.6% (inactive)
14,O=C(NNC(=O)c1ccco1)Nc1ccccc1,8.53% (inactive)
15,CC(Sc1ccccc1F)C(=O)Nc1cccc(S(=O)(=O)N2CCOCC2)c1 (stereo unspecified),6.56% (inactive)
16,Cc1nc2nc(CSc3nc4ccccc4s3)cc(=O)n2[nH]1,1.14% (inactive)
17,CN(C(=O)c1ccccn1)c1nnc(-c2ccccn2)s1,9.46% (inactive)
18,O=C(NC1CCC(O)CC1)c1ccccc1OCc1ccc(F)cc1 (stereo unspecified),1.97% (inactive)
19,COc1cccc(C(=O)NC(=O)Nc2nc(C)cc(C(F)(F)F)n2)c1,6.49% (inactive)
20,C=CCn1c(SCC(N)=O)nnc1-c1cc2c(s1)CCC(CC)C2 (stereo unspecified),4.35% (inactive)
21,CC1CCN(S(=O)(=O)c2ccc3[nH]c(=O)ccc3c2)CC1,18.1% (inactive)
22,O=C(NC(=S)Nc1ncccn1)c1ccccc1Br,6.12% (inactive)
23,O=C(c1cccc(S(=O)(=O)N2CCCC2)c1)N(Cc1ccco1)C1CCS(=O)(=O)C1 (stereo unspecified),19.1% (inactive)
24,CCN(CC)c1ccc(/C=N/NC(=O)c2cnccn2)c(O)c1,27.9% (inactive)

row,Structure (SMILES),inhibition
1,CC(C)C[C@H](NC(=O)NCCc1ccc(Cl)cc1)C(=O)O,2.68% (inactive)
2,CCN(CC(=O)Nc1ccc(NC(C)=O)cc1)C(=O)CSC(=S)N1CCCC1,4.68% (inactive)
3,C=CCN1C(=O)C(O)(CC(=O)c2ccc(Cl)cc2)c2ccccc21 (stereo unspecified),-10.4% (inactive)
4,OCCC1CN(Cc2cnc(-c3ccccc3)s2)CCN1CCc1ccccc1 (stereo unspecified),1.33% (inactive)
5,COc1cc(NC(=O)C2=CC(c3ccco3)=NS(=O)(=O)N2C)cc(OC)c1OC,2.53% (inactive)
6,CC(OC(=O)c1cc2ccccc2[nH]1)C(=O)N(C)c1ccccc1 (stereo unspecified),-0.144% (inactive)
7,COc1ccc(C2Nc3ccccc3C(=O)N2c2ccc(Cl)cc2)cc1Cn1cc([N+](=O)[O-])cn1 (stereo unspecified),1.4% (inactive)
8,CC(C)n1c(CN2CCN(Cc3ccccc3)CC2)nc2ccccc21,18.2% (inactive)
9,COC(=O)c1ccc(S(=O)(=O)NCc2ccccc2)n1C,14.2% (inactive)
10,CCN(CC)c1ccc(/C=N/Nc2nc(C)cc(C)n2)c(O)c1,58.1% (active)
11,CN(C)CCCNC(=O)/C=C/c1ccc(OCc2c(F)cccc2Cl)cc1,20.8% (inactive)
12,CC(Sc1ncnc2c1cnn2-c1ccccc1)C(=O)Nc1ccc(N2CCOCC2)cc1 (stereo unspecified),8.39% (inactive)
13,Cc1ccc2cccc(S(=O)(=O)N3CCN(c4ccccc4F)CC3)c2n1,50.5% (active)
14,O=[N+]([O-])/C=C/c1ccc2c(ccn2Cc2ccccc2)c1,92.3% (active)
15,CC1CC(C)CN(S(=O)(=O)c2cccc3nonc23)C1 (stereo unspecified),25% (inactive)
16,O=C(Nc1ccc(Oc2ccccc2)cc1)c1ccco1,50.8% (active)
17,CCCSc1nc2sc3c(c2c(=O)n1-c1ccc(OC)cc1)CCN(C)C3,18.1% (inactive)
18,Cc1cc(C)nc(NC(=O)Nc2ccccc2C(F)(F)F)n1,54.9% (active)
19,COc1ccc(-c2n[nH]c3c2CN(C(=O)c2ccc(F)cc2)CC3)cc1,19% (inactive)
20,COc1ccccc1C(=O)COC(=O)CSCC(=O)Nc1cc(C)on1,15.5% (inactive)
21,COc1ccc(NC(=O)C2CCC(CNC(=O)[C@@H]3Cc4ccccc4CN3)CC2)cc1 (stereo partly specified),-1.77% (inactive)
22,Cc1nn(Cc2ccccc2)c(C)c1C(=O)N1CCN(CC(=O)Nc2ccccc2Cl)CC1,14.5% (inactive)
23,CC(NC(=O)c1cc2cc(Cl)ccc2oc1=N)c1ccccc1 (stereo unspecified),14.4% (inactive)
24,CSc1ncnc2sc(C)c(C)c12,11.2% (inactive)

row,Structure (SMILES),inhibition
1,CC1CC2=C(CC1/C=N/NC(N)=S)C(C)(C)CCC2 (stereo unspecified),68.6% (active)
2,CCCNc1ncnc2sc(C)c(C)c12,55.9% (active)
3,Cc1[nH]c(=O)c(C(=O)/C=C/c2ccccc2)c2c1CCCC2,28.3% (inactive)
4,O=C1C=C(c2ccc(Cl)cc2)C(=O)N1Nc1ccccc1,74.6% (active)
5,O=C(CSc1ccc(-c2ccccn2)nn1)Nc1ccccc1,25.6% (inactive)
6,O=C(COC(=O)c1ccccc1SCC(=O)N1CCCC1)Nc1ccccc1OC(F)F,19.4% (inactive)
7,COc1cc(N2C(=O)CC3(CCCC3)CC2=O)cc(OC)c1OC,3.58% (inactive)
8,CC(=O)c1c(C)[nH]c(C(=O)COc2ccc3c(C)cc(=O)oc3c2)c1C,17.5% (inactive)
9,CCCCCCC12CCC(C(=O)O)(CC1)CC2,54.3% (active)
10,O=C1Nc2ccccc2/C1=C/c1ccnc2ccccc12,17.6% (inactive)
11,C=CCn1c(=O)c(C(=O)Nc2ncccc2O)c(O)c2ccccc21,22.7% (inactive)
12,CN1CCN(C(=O)/C(=C\c2cccs2)NC(=O)c2cccs2)CC1,7.81% (inactive)
13,O=C(Nc1cccc(-c2nc3ncccc3o2)c1)c1ccco1,18.2% (inactive)
14,CCSc1nc2sc3c(c2c(=O)n1-c1ccc(C)cc1)CCN(C)C3,58.9% (active)
15,CCOC(=O)C1=C(C)NC(C)=C(C(=O)OCC)C1C1=COCCO1,22.7% (inactive)
16,COc1cc(NC(=O)CN2C(=O)NC(C)(c3ccc(OC(F)F)cc3)C2=O)cc(OC)c1OC (stereo unspecified),11.2% (inactive)
17,O=C(Nc1ccccc1Cl)/C(Cl)=C(\Cl)S(=O)c1ccccc1 (stereo unspecified),67.4% (active)
18,O=C(Nc1ccc(S(=O)(=O)N2CCCCC2)cc1)C1CCN(C(=O)c2ccc(F)cc2)CC1,8.87% (inactive)
19,CN(C)S(=O)(=O)Oc1ccccc1C(=O)Nc1ccccc1Cl,-4.11% (inactive)
20,Cc1cc(Cl)nc(NC(=O)Nc2cccc(Cl)c2)n1,25.9% (inactive)

# From PubChem BioAssay AID2825 (Sanford-Burnham Center for Chemical Genomics, 2010)
